Reference: PubChem BioAssay (NCATS)
Records with an inconclusive call do not appear. Active and inactive are the calls of the source. Calls come from the whole dose curve; as a rule, active = well fitted inhibition curve with a large enough effect; inconclusive = small, poorly fitted or top-dose-only effect; inactive = flat fitted curve, though single readings scatter.

Tests used:
[1] = qHTS profiling for inhibitors of Plasmodium falciparum proliferation (AID 504749); note: nearly all actives have a fitted effect of over 60% in size;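 for activity, negative = inhibition: 0% = DMSO vehicle and full inhibition = artemisinin control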; details: P. falciparum in erythrocytes, SYBR Green DNA, 72 h
Outline: (§1)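 Quantitative HTS: compounds pinned into medium, infected erythrocytes added (0.3% parasitemia, 2.5% hematocrit), 72 h culture at 37 C under 5% CO2. Saponin/Triton lysis with SYBR Green I, overnight RT, then fluorescence read.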

3D7 = assay: as above; details: P. falciparum in erythrocytes, SYBR Green DNA, 72 h; series mostly up to 28.7 µM
Outline: as §1

7G8 = assay: as above; details: P. falciparum in erythrocytes, SYBR Green DNA, 72 h; series mostly up to 28.7 µM
Outline: as §1

AA1029 = assay: as above; details: P. falciparum in erythrocytes, SYBR Green DNA, 72 h; series mostly up to 28.7 µM
Outline: as §1

AS120 = assay: as above; details: P. falciparum in erythrocytes, SYBR Green DNA, 72 h; series mostly up to 28.7 µM
Outline: as §1

ATS95 = assay: as above; details: P. falciparum in erythrocytes, SYBR Green DNA, 72 h; series mostly up to 28.7 µM
Outline: as §1

C2A = assay: as above; details: P. falciparum in erythrocytes, SYBR Green DNA, 72 h; series mostly up to 28.7 µM
Outline: as §1

CP185 = assay: as above; details: P. falciparum in erythrocytes, SYBR Green DNA, 72 h; series mostly up to 28.7 µM
Outline: as §1

ATS189 = assay: as above; details: P. falciparum in erythrocytes, SYBR Green DNA, 72 h; series mostly up to 28.7 µM
Outline: as §1

[2] = at 28.7 µM (top of the series), parasite line A
[3] = at 28.7 µM (top of the series), parasite line B
[4] = at 12.8 µM (top of the series), parasite line A
[5] = at 12.8 µM (top of the series), parasite line B
Potency is the fitted concentration of half-maximal effect.

COc1cc(O)c(C(=O)c2ccccc2)cc1S(=O)(=O)O
inactive: activity, negative = inhibition [1, 2] -0.769% | activity, negative = inhibition [1, 3] 4.93% | Potency (3D7) | Potency (AA1029) | Potency (AS120) | Potency (ATS95) | Potency (C2A) | Potency (CP185)
active: Potency (7G8) 11.2 µM

CC(C)NCC(O)c1ccc2ccccc2c1 (stereo unspecified)
active: Potency ([1]; parasite line A) 11.2 µM | Potency ([1]; parasite line B) 4.47 µM | Potency (3D7) 11.2 µM | Potency (7G8) 1.41 µM | Potency (AA1029) 5.01 µM | Potency (AS120) 7.94 µM | Potency (ATS189) 8.91 µM | Potency (ATS95) 8.91 µM | Potency (CP185) 8.91 µM

NC(N)=NN=C(/C=C/c1ccc([N+](=O)[O-])o1)/C=C/c1ccc([N+](=O)[O-])o1
active: Potency ([1]; parasite line A) 7.08 µM | Potency ([1]; parasite line B) 10 µM | Potency (3D7) 2.24 µM | Potency (7G8) 2.24 µM | Potency (AA1029) 10 µM | Potency (AS120) 11.2 µM | Potency (ATS95) 10 µM | Potency (C2A) 12.6 µM

CCOc1ccc(NC(C)=O)cc1
inactive: activity, negative = inhibition [1, 2] -9.23% | activity, negative = inhibition [1, 3] 8.77% | Potency (3D7) | Potency (7G8) | Potency (AA1029) | Potency (AS120) | Potency (ATS189) | Potency (ATS95) | Potency (C2A) | Potency (CP185)

FC(F)(F)C(F)(F)C(F)(F)C(F)(F)C(F)(F)C(F)(F)C(F)(F)C(F)(F)Br
inactive: activity, negative = inhibition [1, 2] 2.77% | activity, negative = inhibition [1, 3] -1.15% | Potency (3D7) | Potency (7G8) | Potency (AA1029) | Potency (AS120) | Potency (ATS189) | Potency (ATS95) | Potency (C2A) | Potency (CP185)

CN1CCN(c2cc3c(cc2F)c(=O)c(C(=O)O)cn3-c2ccc(F)cc2)CC1
inactive: activity, negative = inhibition [1, 2] -21.3% | activity, negative = inhibition [1, 3] -17.5% | Potency (3D7) | Potency (7G8) | Potency (AA1029) | Potency (ATS189) | Potency (ATS95) | Potency (C2A) | Potency (CP185)

CC(C)CCCC(C)N (stereo unspecified)
inactive: activity, negative = inhibition [1, 2] 13% | activity, negative = inhibition [1, 3] -1.67% | Potency (3D7) | Potency (7G8) | Potency (AA1029) | Potency (AS120) | Potency (ATS189) | Potency (ATS95) | Potency (C2A) | Potency (CP185)

CC(=O)Nc1ncc([N+](=O)[O-])s1
inactive: activity, negative = inhibition [1, 2] 11.2% | activity, negative = inhibition [1, 3] 9.19% | Potency (3D7) | Potency (7G8) | Potency (AA1029) | Potency (AS120) | Potency (ATS189) | Potency (ATS95) | Potency (C2A) | Potency (CP185)

Nc1ccc(C(=O)NCC(=O)O)cc1
inactive: activity, negative = inhibition [1, 4] 7.06% | activity, negative = inhibition [1, 5] 8.58% | Potency (3D7) | Potency (7G8) | Potency (AA1029) | Potency (AS120) | Potency (ATS189) | Potency (ATS95) | Potency (C2A) | Potency (CP185)

NCc1ccccc1Sc1ccccc1CO
inactive: activity, negative = inhibition [1, 2] 10.7% | activity, negative = inhibition [1, 3] -5.68% | Potency (3D7) | Potency (ATS189) | Potency (C2A) | Potency (CP185)
active: Potency (7G8) 11.2 µM

N/C(=N\N=C\c1ccc(Cl)cc1)N/N=C/c1ccc(Cl)cc1
active: Potency ([1]; parasite line A) 3.16 µM | Potency ([1]; parasite line B) 5.01 µM | Potency (3D7) 3.98 µM | Potency (7G8) 2.82 µM | Potency (AS120) 5.01 µM | Potency (ATS95) 8.91 µM | Potency (C2A) 8.91 µM

Cc1c[nH]c2ccccc12
inactive: activity, negative = inhibition [1, 2] -2.76% | activity, negative = inhibition [1, 3] 2.47% | Potency (3D7) | Potency (7G8) | Potency (AA1029) | Potency (AS120) | Potency (ATS189) | Potency (ATS95) | Potency (C2A) | Potency (CP185)

COc1cc(C(=S)N2CCOCC2)ccc1O
inactive: activity, negative = inhibition [1, 2] 1.83% | activity, negative = inhibition [1, 3] -2.75% | Potency (3D7) | Potency (7G8) | Potency (AA1029) | Potency (AS120) | Potency (ATS189) | Potency (ATS95) | Potency (C2A) | Potency (CP185)

CN1CCN(CCC(=O)N2c3ccccc3Sc3ccc(C(F)(F)F)cc32)CC1
active: Potency (7G8) 10 µM
inactive: activity, negative = inhibition [1, 2] 8.92% | activity, negative = inhibition [1, 3] -2.7% | Potency (3D7) | Potency (AS120) | Potency (ATS95) | Potency (C2A)

COc1cc(C)nc(-n2nc(C)cc2OC)n1
inactive: activity, negative = inhibition [1, 4] 3.73% | activity, negative = inhibition [1, 5] -3.99% | Potency (3D7) | Potency (7G8) | Potency (AA1029) | Potency (AS120) | Potency (ATS189) | Potency (ATS95) | Potency (C2A) | Potency (CP185)

NC(=O)c1ccccc1O
inactive: activity, negative = inhibition [1, 2] 4.99% | activity, negative = inhibition [1, 3] 15.1% | Potency (3D7) | Potency (7G8) | Potency (AA1029) | Potency (AS120) | Potency (ATS189) | Potency (ATS95) | Potency (C2A) | Potency (CP185)
